In PubChem BioAssay (NCATS):
Records with an inconclusive call do not appear. The source made the active and inactive calls. Calls follow the shape of the dose curve; as a rule, active = well fitted curve in the direction sought with a large enough effect; inconclusive = small, poorly fitted or top-dose-only effect, or another doubt; inactive = no such curve, though single readings can be large; an effect the other way counts as inactive or inconclusive.

Tests used:
[1] = qHTS of pediatric cancer cell lines to identify multiple opportunities for drug repurposing: Primary screen for SK-N-SH cells (AID 1347098); also: nearly all actives have a fitted effect of over 65% in size; also: potency is read from the fitted curve at half-maximal effect;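 as to activity change, negative = cytotoxic: DMSO served as neutral control and bortezomib at 2.3 µM as positive control; % is scaled to controls: 0 for no effect and ±100 for the full control effect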
Method in brief: (§1)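 Cells (500-1,000/well) rested 5 h, then received compounds for 48 h; metabolically active cells were measured by CellTiter-Glo luminescence. Final concentrations spanned up to 46 µM (MIPE, 11-point) or 0.59 nM-46 µM (NPC, 8-point) in primary screens, 11-point in follow-ups.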

[2] = qHTS of pediatric cancer cell lines to identify multiple opportunities for drug repurposing: Primary screen for NB1643 cells (AID 1347099); also: nearly all actives have a fitted effect of over 50% in size; also: potency is read from the fitted curve at half-maximal effect;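 as to activity change, negative = cytotoxic: plate controls were DMSO neutral control for no effect and bortezomib positive control for full effect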
Method in brief: (§2)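 CRCs from 8- or 11-point titrations (lowest final 0.59 nM NPC, 0.78 nM MIPE). Cell viability: CellTiter-Glo after 48 h incubation, 15 min room-temperature development, luminescence imaging.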

[3] = qHTS of pediatric cancer cell lines to identify multiple opportunities for drug repurposing: Primary screen for LAN-5 cells (AID 1347100); also: potency is read from the fitted curve at half-maximal effect;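 as to activity change, negative = cytotoxic: plate controls were DMSO neutral control for no effect and bortezomib positive control for full effect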
Method in brief: (§3)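 Cells (500-1,000/well) in growth media were settled 5 h at 37 degrees C, then given compounds for 48 h. Viability was read as CellTiter-Glo luminescence. Primary runs used MIPE at 11 points (0.78 nM-46 µM) and NPC at 8 points (0.59 nM-46 µM); follow-ups used 11 points.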

[4] = qHTS of pediatric cancer cell lines to identify multiple opportunities for drug repurposing: Primary screen for Rh18 cells (AID 1347102); also: nearly all actives have a fitted effect of over 65% in size; also: potency is read from the fitted curve at half-maximal effect; as to activity change, negative = cytotoxic: % is scaled to controls: 0 for no effect and ±100 for the full control effect
Method in brief: as §3

[5] = qHTS of pediatric cancer cell lines to identify multiple opportunities for drug repurposing: Primary screen for OHS-50 cells (AID 1347103); also: nearly all actives have a fitted effect of over 40% in size; also: potency is read from the fitted curve at half-maximal effect;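 as to activity change, negative = cytotoxic: plate controls were DMSO neutral control for no effect and bortezomib positive control for full effect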
Method in brief: as §1

[6] = qHTS of pediatric cancer cell lines to identify multiple opportunities for drug repurposing: Primary screen for RD cells (AID 1347104); also: nearly all actives have a fitted effect of over 55% in size; also: potency is read from the fitted curve at half-maximal effect;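 as to activity change, negative = cytotoxic: plate controls were DMSO for no effect and bortezomib for full effect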
Method in brief: as §2

[7] = qHTS of pediatric cancer cell lines to identify multiple opportunities for drug repurposing: Primary screen for control Hh wild type fibroblast cells (AID 1347106);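 also: series mostly up to about 46 µM; % is scaled to controls: 0 for no effect and ±100 for the full control effect; a drop in luminescence marks cytotoxicity and a rise apparent proliferation; nearly all actives have a fitted effect of over 55% in size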
Method in brief: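 Viability after 48 h compound treatment at 37C, 500-1,000 cells/well, read as ATP luminescence with CellTiter-Glo. Primary screens used 11-point (MIPE, 0.78 nM-46 µM) or 8-point (NPC, 0.59 nM-46 µM) final concentrations; follow-up screens used 11-point dilutions.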

[8] = qHTS of pediatric cancer cell lines to identify multiple opportunities for drug repurposing: Primary screen for Rh30 cells (AID 1347107); also: nearly all actives have a fitted effect of over 75% in size; also: potency is read from the fitted curve at half-maximal effect; as to activity change, negative = cytotoxic: series mostly up to about 46 µM; % is scaled to controls: 0 for no effect and ±100 for the full control effect
Method in brief: as §3

[9] = qHTS of pediatric cancer cell lines to identify multiple opportunities for drug repurposing: Primary screen for MG 63 (6-TG R) cells (AID 1347105); also: nearly all actives have a fitted effect of over 50% in size; also: potency is read from the fitted curve at half-maximal effect; as to activity change, negative = cytotoxic: % is scaled to controls: 0 for no effect and ±100 for the full control effect
Method in brief: as §2

[10] = qHTS of pediatric cancer cell lines to identify multiple opportunities for drug repurposing: Primary screen for BT-12 cells (AID 1347101); also: nearly all actives have a fitted effect of over 25% in size; also: potency is read from the fitted curve at half-maximal effect;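 as to activity change, negative = cytotoxic: plate controls were DMSO for no effect and bortezomib positive control for full effect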
Method in brief: as §1

CC[C@H](C=C[C@@H](C)[C@H]1CC[C@H]2[C@@H]3CC=C4C[C@@H](O)CC[C@]4(C)[C@@H]3CC[C@]12C)C(C)C
inactive: Potency [1] | Potency [2] | Potency [3] | Potency [4] | Potency [5] | Potency [6] | Potency [7] | Potency [8]

CN1N=C(N)c2cn([C@@H]3O[C@H](COP(=O)(O)O)[C@@H](O)[C@@H]3O)c3ncnc1c23
active: Potency [1] 21.5 µM | Potency [2] 16.6 µM | Potency [3] 0.166 µM | Potency [4] 9.35 µM | Potency [5] 0.193 µM

CCC(=C(CC)c1ccc(O)cc1)c1ccc(O)cc1
inactive: Potency [4] | Potency [7] | Potency [8]
active: Potency [1] 7.64 µM | Potency [2] 9.35 µM | Potency [3] 16.6 µM | Potency [5] 30.6 µM | Potency [9] 18.7 µM

Cn1cc(-c2ccc3nnc(Sc4ccc5ncccc5c4)n3n2)cn1
inactive: Potency [1] | Potency [2] | Potency [3] | Potency [10] | Potency [5] | Potency [7]

Cc1cccc2c1CC[C@H](CN1CCC(c3c(Cl)cccc3Cl)CC1)C[C@@H]2O
inactive: Potency [1] | Potency [2] | Potency [4] | Potency [9] | Potency [8]
active: Potency [3] 18.7 µM | Potency [5] 5.44 µM | Potency [6] 33.2 µM

CC1CNc2c(cccc2S(=O)(=O)N[C@@H](CCCN=C(N)N)C(=O)N2CC[C@@H](C)C[C@@H]2C(=O)O)C1 (some centres not stated)
inactive: Potency [4] | Potency [5] | Potency [9] | Potency [8]
active: Potency [1] 8.57 µM | Potency [2] 5.26 µM | Potency [3] 9.35 µM

CCC(=O)NCC[C@@H]1CCc2ccc3c(c21)CCO3
inactive: Potency [1] | Potency [2] | Potency [3] | Potency [4] | Potency [9] | Potency [7] | Potency [8]

Cc1ccc(NC(=O)c2cccc(N(C)C)c2)cc1NC(=O)c1ccc(O)cc1
active: Potency [1] 15.2 µM | Potency [2] 0.332 µM | Potency [3] 2.96 µM | Potency [6] 2.64 µM
inactive: Potency [4] | Potency [5] | Potency [7]

O=C(C=Cc1ccc(O)cc1)c1ccc(O)cc1O
inactive: Potency [7]
active: Potency [1] 6.07 µM | Potency [2] 13.2 µM | Potency [3] 20.9 µM

Cc1cc2c(cc1C1(c3ccc(C(=O)O)cn3)CC1)C(C)(C)CCC2(C)C
inactive: Potency [1] | Potency [2] | Potency [3] | Potency [4] | Potency [9] | Potency [7]

CCc1cccc(CC)c1NC(=O)N1Cc2[nH]nc(NC(=O)c3ccc(N4CCN(C)CC4)cc3)c2C1
active: Potency [1] 6.07 µM | Potency [3] 0.296 µM | Potency [4] 8.33 µM | Potency [9] 14.8 µM
inactive: Potency [2] | Potency [8]

Cc1nn(Cc2ccccc2Cl)c(C)c1CN(C)CC(O)COc1ccc(Cl)cc1 (configuration not stated)
active: Potency [1] 24.1 µM | Potency [2] 14.8 µM | Potency [3] 20.9 µM | Potency [6] 33.2 µM
inactive: Potency [7]

CN[C@H]1[C@@H](O[C@@H]2[C@H](O[C@@H]3[C@@H](O)[C@@H](O)[C@@H](N=C(N)N)[C@@H](O)[C@@H]3N=C(N)N)O[C@H](C)[C@@]2(O)C=O)O[C@@H](CO)[C@@H](O)[C@H]1O
inactive: activity change, negative = cytotoxic [1] 18.9% [at 11.4 µM] | activity change, negative = cytotoxic [2] 3.56% [at 9.22 µM] | activity change, negative = cytotoxic [10] -1.02% [at 11.5 µM] | activity change, negative = cytotoxic [4] 1.83% [at 9.22 µM] | activity change, negative = cytotoxic [5] 7.71% [at 11.5 µM] | activity change, negative = cytotoxic [6] 1.46% [at 9.22 µM] | activity change, negative = cytotoxic [9] -18.1% [at 9.22 µM] | activity change, negative = cytotoxic [7] 10.5% [at 9.22 µM] | activity change, negative = cytotoxic [8] 15.1% [at 9.22 µM]

Cc1cc(NC(=O)Nc2ccc(N(C)C)cc2)c2cc(F)cc(F)c2n1
inactive: Potency [1] | Potency [2] | Potency [3] | Potency [4] | Potency [6] | Potency [9] | Potency [7] | Potency [8]

CN1CCN2c3ncccc3Cc3ccccc3C2C1 (configuration not stated)
inactive: Potency [1] | Potency [2] | Potency [10] | Potency [4] | Potency [5] | Potency [6] | Potency [9] | Potency [7] | Potency [8]

CC(C)(F)C[C@H](N[C@@H](c1ccc(-c2ccc(S(C)(=O)=O)cc2)cc1)C(F)(F)F)C(=O)NC1(C#N)CC1
inactive: Potency [1] | Potency [2] | Potency [3] | Potency [10] | Potency [9] | Potency [7] | Potency [8]

Cn1c(=O)c(-c2c(Cl)cccc2Cl)cc2cnc(Nc3cccc(C(=O)O)c3)nc21
inactive: Potency [1] | Potency [2] | Potency [3] | Potency [10] | Potency [6] | Potency [7] | Potency [8]

O=c1[nH]c(=O)n([C@H]2C[C@@H](O)[C@@H](CO)O2)cc1I
inactive: Potency [1] | Potency [2] | Potency [3] | Potency [5] | Potency [6] | Potency [9] | Potency [7] | Potency [8]

CC[C@@H]([C@H](C)O)n1ncn(-c2ccc(N3CCN(c4ccc(OCC5CO[C@@](Cn6cncn6)(c6ccc(F)cc6F)C5)cc4)CC3)cc2)c1=O (some centres not stated)
active: Potency [2] 23.5 µM | Potency [3] 18.7 µM | Potency [5] 21.7 µM | Potency [6] 20.9 µM
inactive: Potency [1] | Potency [9]

CN(C)CCOc1ccc(-c2nc(-c3ccc4c(c3)CCC4=NO)c(-c3ccncc3)[nH]2)cc1
active: Potency [1] 24.1 µM | Potency [2] 20.9 µM | Potency [10] 27.3 µM | Potency [4] 23.5 µM | Potency [6] 18.7 µM | Potency [8] 18.7 µM
